A selection: hits, their analogues and other compounds. The true share with any hit is near 7%.
ATXN2 expr inh: inhibitors of ATXN2 expression; 360,000 tested, 0.72% active; Potency, µM (highest dose often 57 µM), actives largely listed as inhibitors; HEK-293 ATXN2-luciferase reporter, luminescence, 24 h; AID 1745845; also: nearly all actives have a fitted effect of over 55% in size
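qHTS (up to 57 uM final) was run with 24 h compound exposure of reporter cells at 37 °C. Each well was multiplexed: SteadyGlo luminescence measured ATXN2-luciferase expression after a fluorogenic Gly-Phe-AFC viability readout (25 uM final).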
ATXN viability: viability counter-screen for ATXN expression inhibitors. 400,000 tested, 0.49% active. Potency, µM (titrated, usually from 56.7 µM), most hits filed as cytotoxic. S2 cells (HEK-293 line with an ATXN2-luciferase reporter) viability, CellTiter-Fluor protease fluorescence, 24 h. AID 651635; also: nearly all actives have a fitted effect of over 40% in size
IL1B secr inh: inhibitors of inflammasome signaling (IL-1 beta secretion); activity change, % at 57.5 µM; 360,000 tested, 4.7% active; AID 743279; THP-1 LPS/ATP IL-1B secretion, AlphaLISA, 16 h; hits give low values; in the data active = activity change below about -50%; inconclusive = mostly about -30% to -49%
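THP-1 cells pretreated 1 hr with compounds (up to 57.5 uM final), then stimulated with LPS (250 ng/mL final) plus ATP (1.25 mM final); secreted IL-1B measured by AlphaLISA after 16 hr, decreased signal indicating inhibition.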
Integrin act MD: activators of alpha7 integrin expression for muscular dystrophy; alpha7betagal myoblasts, beta-gal FDG fluorescence, 48 h; Potency, µM (highest dose often 38.3 µM), hits mostly activators; 350,000 tested, 0.064% active; also: nearly all actives have a fitted effect of over 60% in size
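Alpha7betagal+/- myoblasts (passage 13) were plated 16-24 hr, then exposed to compounds (1:260 dilution of DMSO stock) for 48 hours at 37C. After MPER lysis, β-galactosidase reporter activity was read as FDG fluorescence (ex 480/em 540) after 30 minutes.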
D3 antag: antagonists of human D3 dopamine receptor. P35462. D3R cells, DiscoveRx beta-arrestin luminescence, antagonist mode; hits give low values. max response, negative = inhibition, %. 360,000 tested, 2.5% active; in the data active = max response below about -50%; inconclusive = no clear call, values can overlap the other calls
Target sequence (P35462 whole entry, looked up): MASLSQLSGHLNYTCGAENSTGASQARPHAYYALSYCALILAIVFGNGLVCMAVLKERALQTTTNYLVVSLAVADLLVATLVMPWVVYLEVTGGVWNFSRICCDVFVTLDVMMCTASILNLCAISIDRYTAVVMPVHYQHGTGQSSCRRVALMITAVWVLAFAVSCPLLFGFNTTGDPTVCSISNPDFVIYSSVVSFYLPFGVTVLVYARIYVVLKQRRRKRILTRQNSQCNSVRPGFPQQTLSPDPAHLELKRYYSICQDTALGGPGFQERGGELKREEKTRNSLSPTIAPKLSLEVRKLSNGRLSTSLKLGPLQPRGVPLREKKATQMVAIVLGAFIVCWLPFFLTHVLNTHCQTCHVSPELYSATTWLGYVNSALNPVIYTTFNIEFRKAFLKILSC
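Cells expressing the human receptor were seeded at 1500 cells/well, incubated overnight at 37 degrees C in 5% CO2, then exposed to library compounds with dopamine controls for 90 minutes at 37 degrees C before luminescent detection.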
DRD3 agonist: agonists of human D3 dopamine receptor; P35462; max activation, %; D3R DiscoveRx beta-arrestin cells, luminescence, 90 min; 410,000 tested, 0.58% active; in the data active = max activation above about 30%
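Agonist-mode cell screen: cells plated at 1500/well and incubated overnight at 37 °C, then exposed to library compounds for 90 min at 37 °C. Detection reagent was added for 30–60 min at room temperature, and luminescence was read.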
Hits are given with their value; [ ] = remark or other dose. Unless noted, calls follow the shape of the dose curve; as a rule, active = well fitted curve in the direction sought with a large enough effect; inconclusive = small, poorly fitted or top-dose-only effect, or another doubt; inactive = no such curve, though single readings can be large; an effect the other way counts as inactive or inconclusive.

For CCCCn1c(N)c(NCC(C)C)c(=O)[nH]c1=O the results were ATXN2 expr inh inactive, ATXN viability inactive, IL1B secr inh inactive, Integrin act MD inactive, D3 antag inactive and DRD3 agonist inactive.
`COc1ccc(-c2[nH]nc3nc(N4CCN(C(=O)c5ccoc5)CC4)cc(C(F)(F)F)c23)cc1` gave ATXN2 expr inh 20µM, ATXN viability 20µM, IL1B secr inh inactive, Integrin act MD inactive, D3 antag inactive and DRD3 agonist inactive.
`CC(C)C[C@H]1CN([C@@H](Cc2ccccc2)CN2CCC[C@@H]2CN2C(=O)C(=O)NC[C@@H]2Cc2ccccc2)C(=O)C(=O)N1CCc1ccccc1` gave ATXN2 expr inh inconclusive, ATXN viability 25µM, IL1B secr inh -67, D3 antag -65 and DRD3 agonist inactive.
Screening O=C(N/N=C/c1cccc(O)c1)c1ccc(COc2ccccc2Br)cc1 returned ATXN2 expr inh inactive, ATXN viability inactive, IL1B secr inh -68.0, Integrin act MD inactive, D3 antag inactive and DRD3 agonist inactive.
For CC(C)c1ccc(-c2nn(-c3ccccc3)cc2C(=O)NCC2CCCO2)cc1 (stereo not drawn) the results were ATXN2 expr inh inactive, ATXN viability inactive, IL1B secr inh -79.9, Integrin act MD inactive, D3 antag inactive and DRD3 agonist inactive.
CCOC(=O)C#CC(CCc1ccccc1)OS(N)(=O)=O (stereo not drawn) was read as ATXN2 expr inh inactive, ATXN viability inactive, IL1B secr inh -70, Integrin act MD inactive, D3 antag inactive and DRD3 agonist inactive.
Screening COc1ccc(-n2nnnc2C(c2ccccc2OC(F)(F)F)N2CCN(C/C=C/c3ccccc3)CC2)cc1 (stereo not drawn) returned ATXN2 expr inh inactive, ATXN viability inconclusive, IL1B secr inh inactive, D3 antag -96 and DRD3 agonist inactive.
Screening COc1ccc(CNC(=O)CN2CCC(C(=O)c3ccc(OC)cc3)CC2)cc1 returned ATXN2 expr inh inactive, ATXN viability inconclusive, IL1B secr inh inconclusive, Integrin act MD inactive, D3 antag inconclusive and DRD3 agonist inactive.
For Cn1c(=O)n(C)c2cc([N+](=O)[O-])c(N3CCN(C(=O)c4cccc(F)c4)CC3)cc21 the results were ATXN2 expr inh inactive, ATXN viability inactive, IL1B secr inh inactive, Integrin act MD inactive, D3 antag inconclusive and DRD3 agonist inactive.
COc1cccc(N2CCN(C(=O)c3cc4cc(Cl)ccc4[nH]3)CC2)c1 was read as ATXN2 expr inh inactive, ATXN viability inactive, IL1B secr inh inactive, Integrin act MD inactive, D3 antag inactive and DRD3 agonist inactive.
For COc1ccc(/C=C/C(=O)c2ccccc2)cc1Cn1nnc2ccccc21 the results were ATXN2 expr inh inconclusive, IL1B secr inh -99, Integrin act MD inactive, D3 antag inactive and DRD3 agonist inactive.
Cc1cccc(NC(=O)C2CCN(c3nc4ccccc4[nH]3)CC2)c1C was read as DRD3 agonist inactive.
For CCOc1ccccc1NC(=O)c1cc(C(=O)c2cc(Br)ccc2O)coc1=N the results were ATXN2 expr inh inactive, ATXN viability inactive, IL1B secr inh -86, Integrin act MD inactive, D3 antag inactive and DRD3 agonist inactive.
`Cc1ccc(C(=O)Nc2ccon2)cc1S(=O)(=O)N1CCOCC1` gave ATXN2 expr inh inactive, ATXN viability inactive, IL1B secr inh inactive, Integrin act MD inactive, D3 antag inactive and DRD3 agonist 32.
Screening CC1(C)CC(NC(=O)c2ccc(-c3ccc([N+](=O)[O-])cc3)o2)CC(C)(C)N1 returned ATXN2 expr inh inactive, ATXN viability inactive, IL1B secr inh inconclusive, Integrin act MD inactive, D3 antag inactive and DRD3 agonist inactive.
`O=C(c1cc(COc2c(F)cccc2F)on1)N(Cc1ccccc1)CC1CC1` gave ATXN2 expr inh inactive, ATXN viability inactive, IL1B secr inh -51, Integrin act MD inactive, D3 antag inactive and DRD3 agonist inactive.
CC(C)COP(=O)(OCC(C)C)C(Nc1ccccc1)c1ccc(F)cc1 (stereo not drawn) was read as ATXN2 expr inh inactive, ATXN viability inactive, IL1B secr inh inconclusive, Integrin act MD inactive, D3 antag inactive and DRD3 agonist inactive.
O=c1c(Cl)c(Cl)cnn1Cc1ccccc1Cl was read as ATXN2 expr inh 8.9µM, ATXN viability 10µM, IL1B secr inh -100, Integrin act MD inactive, D3 antag inconclusive and DRD3 agonist inactive.
`O=C(CCCCCn1nnc2ccccc2c1=O)Nc1ccccc1F` gave ATXN2 expr inh inactive, ATXN viability inactive, IL1B secr inh inactive, Integrin act MD inconclusive, D3 antag inactive and DRD3 agonist inactive.
`Cc1c(C(=O)N2CCCCC2)c(S(=O)(=O)Nc2cccc(Br)c2)c(C)n1C` gave ATXN2 expr inh inactive, ATXN viability inactive, IL1B secr inh inactive, Integrin act MD 10µM, D3 antag inactive and DRD3 agonist inactive.
`C=C(CC)C(=O)c1ccc(OCC(=O)O)c(Cl)c1Cl` gave ATXN2 expr inh inconclusive, ATXN viability inconclusive, IL1B secr inh -94.3, D3 antag inactive and DRD3 agonist inactive.
`Cc1cccc(OCC(=O)NN2C(=O)C3C4C=CC(O4)C3C2=O)c1` (stereo not drawn) gave ATXN2 expr inh inactive, ATXN viability inactive, IL1B secr inh inactive, Integrin act MD inactive, D3 antag inactive and DRD3 agonist inactive.
For Cc1ccc(N(C)S(=O)(=O)c2cccc(C(=O)N3CCN(Cc4ccccc4)CC3)c2)cc1 the results were ATXN viability inactive, IL1B secr inh inactive, Integrin act MD inactive, D3 antag inactive and DRD3 agonist inactive.
Cc1ccc(/C=C/C(=O)N2CCN(c3ncccn3)CC2)o1 was read as ATXN2 expr inh inactive, ATXN viability inconclusive, IL1B secr inh -81, Integrin act MD inactive, D3 antag inactive and DRD3 agonist inactive.
`CCOC(=O)c1noc2ncnc(N3CCN(c4cccc(C(F)(F)F)c4)CC3)c12` gave ATXN2 expr inh inactive, ATXN viability inactive and DRD3 agonist inactive.
For CCOc1ccc(Nc2nc(N)c3ccccc3n2)cc1 the results were ATXN2 expr inh inconclusive, ATXN viability inactive, IL1B secr inh -91, Integrin act MD inactive, D3 antag inactive and DRD3 agonist inactive.
For COc1ccc(-c2ccc3c(c2)[C@@H]2C[C@H]4[C@@H](C(=O)N2CC3)[C@H](C)ON4C)cc1 the results were ATXN2 expr inh inactive, ATXN viability inactive, IL1B secr inh inactive, Integrin act MD inactive, D3 antag inactive and DRD3 agonist inactive.
O=C(c1ccc(Br)o1)N1CCN=C1SCc1cccnc1 was read as ATXN2 expr inh inactive, ATXN viability inactive, IL1B secr inh -54, Integrin act MD inactive, D3 antag inactive and DRD3 agonist inactive.
For COc1ccc(C2c3c(ncn(Cc4ccco4)c3=N)Oc3ccc4ccccc4c32)cc1 (stereo not drawn) the results were ATXN2 expr inh inactive, ATXN viability inconclusive, IL1B secr inh -77, Integrin act MD inactive, D3 antag inactive and DRD3 agonist inactive.

Screening data as filed in PubChem.
